# L major viab: reduces viability of Leishmania major promastigotes. 9% of 200,000 active. inhibition, % at 10 µM. AID 1063. resazurin fluorescence viability; in the data active = inhibition above about 50%;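 note: promastigotes grown with compound for 44 hours at 28 °C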
# CHOP inhibitor: CHOP inhibition in unfolded protein response; CHO-K1 CHOP-promoter luciferase, tunicamycin-induced, 15-18 h; inhibition, % at 10 µM; 3.8% of 220,000 active; AID 2732;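 active = compounds that reduced the stress-induced luciferase reporter signal by more than about 70% of percent inhibition, limit read from the data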;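 note: 0% = tunicamycin plus vehicle and 100% = wells without tunicamycin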
# Arbovirus anti: arbovirus infection inhibition. inhibition, % at 10 µM. arbovirus infection cell-based antiviral screen. 0.37% of 200,000 active; in the data active = inhibition above about 30%
# WT yeast gro inh: growth inhibition of WT yeast, mitochondrial fusion screen. AID 1362. mitochondrial fusion phenotypic screen, WT strain. 2.1% of 190,000 active. inhibition, % at 10 µM; in the data active = inhibition above about 58%; tested in S. cerevisiae
# Active calls of the source: *; nt = no result given. Compounds with a hit are over-represented: about 12% of the library has one in this group of screens.
SMILES,L major viab,CHOP inhibitor,Arbovirus anti,WT yeast gro inh
Cc1cccc2c(=O)c(C(=O)NCCCN3CCOCC3)c[nH]c12,3,11,2,-8
CC(C)(Oc1ccc(Cl)cc1)C(=O)N(Cc1ccccc1)c1ccccn1,87*,56,-4,30
Fc1ccccc1OCCCCCCN1CCCC1,98*,5,18,-8
Cc1cc(C)nc(NC(N)=NCCc2c[nH]c3ccccc23)n1,78*,6,-8,19
Cc1cc(S(=O)(=O)N(Cc2ccccc2F)C2CC2)ccc1-n1cnnn1,100*,20,1,17
O=C(Nc1ccc2c(c1)OCO2)C1CCCCN1S(=O)(=O)c1ccccc1 (stereo not given),65*,35,-2,18
CCOC(=O)c1c(C)oc2c1c(C=NCCO)c(O)c1ccccc12,-4,50,4,4
O=C1CN(C(=O)COC(=O)CCC(=O)c2ccc3c(c2)OCCO3)c2ccccc2N1,-2,23,10,15
O=C(CSc1nnc(-c2ccncc2)o1)NCc1ccccc1,50*,23,-6,-9
Nn1c(SCc2c(F)cccc2F)nnc1-c1ccccn1,nt,2,nt,nt
O=C1[C@@H]2Cc3c([nH]c4ccccc34)[C@@H](c3ccccc3)N2C(=O)[C@@H]2Cc3c([nH]c4ccccc34)[C@@H](c3ccccc3)N12,76*,106*,-6,-5
O=C(Nc1ccccc1C(=O)O)c1ccc(NC(=O)c2ccc(Br)o2)cc1,-8,31,46*,12
Brc1ccc(-c2nnc3sc(CNCc4ccc5c(c4)OCO5)cn23)cc1,85*,36,-6,14
Cc1ccc(C)c(N2CCN(c3ccncc3N)CC2)c1,nt,11,nt,nt
COc1ccc(S(=O)(=O)Cc2ccc(C(=O)N3CCN(c4ccc(Cl)cc4)CC3)o2)cc1,45,54,7,40
Oc1ccc2ccccc2c1C=Nc1ccc(N2CCOCC2)cc1,46,78*,-16,-4
CC(C)c1ccc(/C=C/C(=O)NC(=S)Nc2ccc(CN3CCOCC3)cc2)cc1,45,20,-9,42
C=CCNc1cc(C)oc(=O)c1C(=O)CCC,-2,25,1,10
Cn1cc(C(=O)c2ccc(F)cc2)cc1-c1nc2ccccc2n1C,71*,54,1,8
O=C1NC(=Nc2ccc(F)cc2)SC1Cc1ccc(F)cc1 (stereo not given),nt,14,nt,nt
COc1ccc(NC(=O)CSc2nnc(NC(=O)c3ccccc3C(=O)O)s2)cc1,-20,-3,6,6
COCCN(CC(=O)NC1CCCCC1)C(=O)CSc1nc2ccccc2o1,-10,-4,2,8
COc1cc2c(cc1OC)C(c1ccc(-c3ccc(Cl)c(Cl)c3)o1)=NCC2,71*,80*,-29,75
COc1cccc(C2CC(c3cccc(OC)c3)n3nc(N)nc3N2)c1 (stereo not given),-11,7,3,9
CC1(C)C/C(=N\NC(=S)Nc2ccccc2F)c2cc(O)ccc2O1,80*,-5,14,8
SMILES,L major viab,CHOP inhibitor,Arbovirus anti,WT yeast gro inh
Cc1c(C(O)CN2CCN(Cc3ccc4c(c3)OCO4)CC2)c2ccccc2n1C (stereo not given),100*,-21,-3,17
COc1ccc2[nH]c(=O)c(CN(C(=O)NC3CCCCC3)C3CCCC3)cc2c1,100*,10,5,18
CCCOc1cc(C)c(S(=O)(=O)NC2CC(C)(C)NC(C)(C)C2)cc1C,97*,28,-24,4
COc1cc(/C=N/NC(=O)CCc2ccccc2)ccc1O,4,21,8,70*
Cc1ccc(N/C(N)=N/c2nc(C)cc(N3CCCCC3)n2)c(C)c1,100*,38,-31,17
COc1ccccc1N1CCN(c2ccc([N+](=O)[O-])cc2Cl)CC1,3,54,3,55
FC(F)(F)c1cc(-c2cccs2)n[nH]1,8,29,3,-1
Cc1ccc(C2CC(=O)Nc3c2ccc2ccccc32)cc1[N+](=O)[O-] (stereo not given),95*,53,15,46
COc1ccc(CC(=O)N2CCc3cc(OC)c(OC)cc3C2O)cc1OC (stereo not given),nt,-5,nt,nt
CCOC(=O)c1nnn(-c2nonc2-n2cccc2)c1CN1CCCCC1,8,87*,-2,nt
COc1ccc(/C=C/C(=O)NCCn2c(C)cc3ccccc32)cc1OC,10,-1,10,2
CCCN1C(=O)/C(=C\c2ccncc2)SC1=Nc1ccccc1,44,-26,17,26
CC(C)COc1cccc(C(=O)NC(=S)Nc2cccc(NC(=O)c3ccccc3Cl)c2)c1,80*,26,5,24
O=C(Cn1ncc2c(=O)oc3ccccc3c21)NC1CC1,-10,17,2,0
COc1ccc(/C=N/Nc2nc(Nc3ccccc3)nc(N3CCCC3)n2)cc1,12,4,12,20
COc1cccc(C(=O)/C=C/c2ccc(N3CCCCC3)c([N+](=O)[O-])c2)c1,31,-6,14,-9
CCN1CCN(C(=S)c2ccc(Cl)c(Cl)c2)CC1,90*,-20,4,-1
COc1nc(-c2ccccc2)cc(-c2ccc(OC)c(OC)c2)n1,61*,44,-6,4
C=CCOc1ccc(CNn2nnnc2N)cc1,0,18,4,2
Cc1ccc(Cl)cc1N1CCN(C(=S)NCc2ccco2)CC1,-4,12,5,21
CCOc1ccc(/C=N/NC(=O)c2cc(-c3cccn3C)n[nH]2)cc1,-3,1,1,4
CCOC(=O)C1CCN(CC(O)COc2ccc(C(C)(C)CC)cc2)CC1 (stereo not given),97*,93*,-3,2
O=C1C(NS(=O)(=O)c2cccs2)=C(N2CCN(c3cccc(C(F)(F)F)c3)CC2)C(=O)c2ccccc21,62*,1,-16,29
Cc1cc(=O)n2nc(-c3ccc(C(F)(F)F)cc3)sc2n1,0,75*,-2,-5
CCOC(=O)c1cc(-c2ccc(F)cc2)n(CCC(=O)NC2CCN(Cc3ccccc3)CC2)c1C,80*,32,-12,32
SMILES,L major viab,CHOP inhibitor,Arbovirus anti,WT yeast gro inh
Cc1cc(C)c2oc(-c3cccc(NC(=O)c4ccc(F)cc4)c3)nc2c1,65*,91*,-4,-2
C/C(=N\NC(=O)c1c[nH]c2ccccc12)c1ccccn1,100*,59,-23,6
CC1(C)CC(=O)C2=C(C1)N(c1ccc(Cl)cc1)C(=O)C2(O)C(F)(F)F (stereo not given),-7,22,-5,-5
O=C(NNS(=O)(=O)c1ccccc1[N+](=O)[O-])c1cccc([N+](=O)[O-])c1,-10,36,8,-7
COc1ccc(CNC(=O)COc2ccc([N+](=O)[O-])cc2)cc1,-1,-2,3,6
CCN(CC)CCN(C(=O)c1c(F)cccc1F)c1nc2cc(C)cc(C)c2s1,21,-21,-1,59*
Cc1ccsc1C(=O)Nc1nc2ccccc2[nH]1,nt,-20,nt,nt
COc1ccc(C2=NO[C@@H]3[C@@H]4C[C@@H]([C@H]5C(=O)N(C)C(=O)[C@@H]45)[C@H]23)c(OC)c1,nt,12,nt,nt
